Source: PubChem
SNCA viab count – cell viability loss counter-screen. HEK-293-SNCA-luc viability, GF-AFC fluorescence, 24 h. Potency, µM (highest dose often 57.1 µM), usual class: cytotoxic. 150,000 compounds, 0.12% hits. AID 1671193; note: nearly all actives have a fitted effect of over 30% in size
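Cytotoxicity counterscreen: after 24 h compound treatment of genome-edited SNCA-luciferase HEK-293 cells, live-cell protease substrate GF-AFC read by fluorescence after 30 min; activity scaled between DMSO (0%) and medium-only (-100%), curves Hill-fitted.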
IP6K1 inhibitor – inhibitors of human IP6K1; Q92551; IP6K1 kinase, ADP-Glo luminescence, 2 h; hits give low values; activity change, % (series mostly up to about 58 µM); 140,000 compounds, 0.81% hits; AID 1645851; in the data active = activity change below about -25%
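ADP-Glo luminescence measures ADP made by human IP6K1 during a 2 h RT reaction with ATP/IP6 (mix at 1.3 mM/130 uM); top library doses 57.5 and 19.1 uM final.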
KDM5B inhibitor – KDM5B demethylase inhibition | 220,000 compounds, 2.6% hits | Q9UGL1 | Potency, µM (series often up to 57.7 µM), hits mostly inhibitors | KDM5B demethylase, FDH-coupled NADH fluorescence (FDH is formaldehyde dehydrogenase) | AID 1347165; note: nearly all actives have a fitted effect of over 70% in size
Target sequence (Q9UGL1 whole entry, looked up): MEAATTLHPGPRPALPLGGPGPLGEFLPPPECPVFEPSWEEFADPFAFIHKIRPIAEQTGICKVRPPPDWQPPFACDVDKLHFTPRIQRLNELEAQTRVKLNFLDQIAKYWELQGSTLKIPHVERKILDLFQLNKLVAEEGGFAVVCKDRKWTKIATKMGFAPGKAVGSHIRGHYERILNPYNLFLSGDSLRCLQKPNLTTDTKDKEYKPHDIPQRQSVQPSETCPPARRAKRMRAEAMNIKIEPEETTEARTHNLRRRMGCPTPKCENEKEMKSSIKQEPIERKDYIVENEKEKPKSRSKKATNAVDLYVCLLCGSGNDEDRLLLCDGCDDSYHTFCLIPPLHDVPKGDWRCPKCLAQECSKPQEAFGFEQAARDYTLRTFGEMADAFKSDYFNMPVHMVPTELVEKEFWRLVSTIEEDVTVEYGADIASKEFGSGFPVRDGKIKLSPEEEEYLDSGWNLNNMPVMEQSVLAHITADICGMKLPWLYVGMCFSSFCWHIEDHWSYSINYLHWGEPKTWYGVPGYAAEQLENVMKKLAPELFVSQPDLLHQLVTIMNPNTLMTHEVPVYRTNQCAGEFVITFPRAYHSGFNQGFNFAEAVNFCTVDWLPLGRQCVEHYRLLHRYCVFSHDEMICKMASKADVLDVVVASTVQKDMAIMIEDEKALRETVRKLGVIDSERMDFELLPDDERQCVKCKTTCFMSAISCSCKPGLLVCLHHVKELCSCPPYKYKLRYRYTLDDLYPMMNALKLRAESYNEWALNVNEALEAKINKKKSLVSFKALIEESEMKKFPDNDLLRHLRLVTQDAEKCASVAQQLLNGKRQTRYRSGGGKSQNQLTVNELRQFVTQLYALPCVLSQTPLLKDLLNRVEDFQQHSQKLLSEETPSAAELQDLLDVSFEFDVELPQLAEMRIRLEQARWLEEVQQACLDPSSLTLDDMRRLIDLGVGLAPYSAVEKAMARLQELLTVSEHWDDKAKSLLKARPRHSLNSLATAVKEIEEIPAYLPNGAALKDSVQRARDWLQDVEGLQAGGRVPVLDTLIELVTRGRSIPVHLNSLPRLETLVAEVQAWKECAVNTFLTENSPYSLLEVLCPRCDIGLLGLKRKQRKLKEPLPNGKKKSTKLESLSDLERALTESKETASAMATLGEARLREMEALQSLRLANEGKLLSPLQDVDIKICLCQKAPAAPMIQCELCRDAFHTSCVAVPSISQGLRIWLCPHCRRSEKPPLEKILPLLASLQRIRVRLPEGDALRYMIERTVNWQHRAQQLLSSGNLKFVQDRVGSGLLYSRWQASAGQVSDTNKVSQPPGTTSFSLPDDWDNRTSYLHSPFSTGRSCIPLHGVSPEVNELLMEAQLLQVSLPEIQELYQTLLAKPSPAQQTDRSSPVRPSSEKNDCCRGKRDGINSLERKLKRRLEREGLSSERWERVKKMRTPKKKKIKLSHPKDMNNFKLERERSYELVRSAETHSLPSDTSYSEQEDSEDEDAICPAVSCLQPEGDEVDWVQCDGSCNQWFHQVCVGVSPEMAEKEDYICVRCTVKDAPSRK
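Here, H3K4me3 peptide (12.5 µM in substrate mix) is demethylated by KDM5BΔAP, 200 nM final, after 10 min compound exposure. Formaldehyde product is coupled through FDH (0.25 U/mL in mix) to NADH fluorescence; 30-min ΔRFU feeds dose-response curves.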
SNCA expr inhib – reduces expression of the alpha-synuclein gene; HEK-293 SNCA-luciferase knock-in, luminescence, 24 h; Potency, µM (highest dose often 57.2 µM), most hits filed as inhibitors; 140,000 compounds, 0.17% hits; AID 1671194; note: nearly all actives have a fitted effect of over 45% in size
Numbers stand for hits; . = inactive; ? = inconclusive; / = not tested or not shown; ! = not confirmed by another sample; [ ] = dose if it differs, or a comment. Compounds with a hit are over-represented: about 2.9% of the library has one in this group of screens. Unless noted, calls come from the whole dose curve; as a rule, active = well fitted curve in the direction sought with a large enough effect; inconclusive = small, poorly fitted or top-dose-only effect, or another doubt; inactive = no such curve, though single readings can be large; an effect the other way counts as inactive or inconclusive.

SMILES | SNCA viab count | IP6K1 inhibitor | KDM5B inhibitor | SNCA expr inhib
Cc1cc(C)c(CNC(=O)c2cc(-c3ccc(F)cc3)cc3ncn(C)c23)c(=O)[nH]1 | . | . | ? | .
O=C(NCC1CCCO1)N1CCc2c(nc3cc(-c4ccccc4Cl)[nH]n3c2=O)C1 (stereo not drawn) | . | . | 20µM | .
Cc1noc(-c2ccc3c(c2)OCO3)c1C(=O)NC(C)CCc1ccccc1 (stereo not drawn) | . | . | 28µM | .
Cc1cc2cccc(-c3nc(C4CCOC4)no3)c2o1 (stereo not drawn) | ? | . | 22µM | ?
COc1cnc(CSc2ncccn2)cc1OCC(=O)N1CCCc2ccccc21 | / | / | . | /
Cc1oc2cc(OCC(=O)N[C@H](C)C(=O)O)ccc2c(=O)c1-c1ccc(Cl)cc1 | / | / | . | /
COc1ccc(Oc2coc3cc(OC)ccc3c2=O)cc1 | / | / | . | /
COc1cccc(-c2nn(-c3ccccc3)c(OC(C)=O)c2-c2ccc(NC(=O)C3CCCC3)cc2)c1 | . | . | 13µM | .
COc1ccc(-c2cn(C)c(=O)n3cc(CN4CC[S+](=O)([O-])CC4)nc23)cc1OC | . | . | 35µM | .
Cc1ccc(C(=O)Nc2ccc(CN3CCN(C)CC3)c(C(F)(F)F)c2)cc1C#Cc1cnc2cccnn12 | 30µM! | . | / | ?
O=c1c2nc(-c3ccc(O)c(F)c3)ccc2ncn1Cc1ccccn1 | . | . | ? | .
O=C(c1nnn2cc(-c3ccc(F)cc3)[nH]c(=O)c12)N1CCOCC1 | . | . | 32µM | ?
CN1[C@@H](CCC(=O)N2CCN(c3ccccn3)CC2)CNC(=O)[C@@H]2[C@H]1CCN2Cc1ncc[nH]1 | . | . | 22µM | .
COc1ccc(-c2onc(C)c2C(=O)NCCCCc2ccccc2)cc1 | . | . | . | .
CC(=O)Oc1c(-c2ccc(NC(=O)C(C)C)cc2)c(-c2ccc(F)cc2)nn1-c1ccc(F)cc1 | . | . | ? | .
O=c1c2nc(-c3ccc(F)cc3)ccc2ncn1Cc1ccccn1 | . | . | 32µM | .
COc1ncccc1-c1ccnc(-c2nnc(C)n2Cc2ccccc2)c1 | . | . | 28µM | .
COc1ccccc1-c1ccnc(-c2nnc(C)n2C2CCCCC2)c1 | . | . | ? | .
COc1ccc(Nc2ccnc(N3CCC(NC(=O)c4ccc(Cl)nc4)CC3)n2)cc1 | .[12.5 µM] | . | / | .
CCN(CC)c1ccc(NC(=O)c2cc(S(N)(=O)=O)ccc2C)cc1 | / | / | . | /
COc1ccc(OCC(=O)n2nc(C)c(S(=O)(=O)N3CCc4ccccc4C3)c2C)cc1 | / | / | . | /
O=C(NC1CC1)c1nc(-c2ccc(Cl)cc2Cl)c2ccccn12 | . | . | 28µM | .
CC(C)n1c(C2CCCN(C(=O)Cc3ccccc3)C2)nn(C)c1=O (stereo not drawn) | . | . | / | .
COC[C@@H]1CN(C(=O)c2cn3ccccc3n2)C[C@H]1c1nc(C)no1 | . | . | 20µM | .
CN1CCN(C(=O)CC[C@H]2CNC(=O)[C@@H]3[C@@H](CCN3Cc3ncc[nH]3)N2C)CC1 | . | . | . | .
SMILES | SNCA viab count | IP6K1 inhibitor | KDM5B inhibitor | SNCA expr inhib
Cc1cccc(C)c1NC1=NS(=O)(=O)c2ccccc21 | / | / | . | /
COc1ncccc1-c1ccnc(-c2nnc(C)n2C2CCCCC2)c1 | . | . | 28µM | ?
COc1ccc2c(c1)OCC(CNC(=O)c1cnn3ccccc13)C2 (stereo not drawn) | . | . | 25µM | .
CCOCCCNC(=O)C1CCCN1Cc1cccc(-c2cccc(OC)c2)c1 (stereo not drawn) | . | . | / | .
COc1cccc(NC(=O)Cc2c[nH]c3ncc(-c4cccnc4OC)cc23)c1 | ? | . | ? | .
COc1ncccc1-c1nc(N2CCOCC2)cc2c1CN(CC(F)(F)F)C2=O | . | . | ? | .
CC(C)CNc1ccc2c(n1)C(C)(C(=O)NC1CC1)CN(Cc1ccccc1)C2 (stereo not drawn) | ? | . | . | ?
CN1CCC2(C1)CN(Cc1ccccc1)c1ccc(C(=O)NC3CCC(O)CC3)cc12 (stereo not drawn) | . | . | 40µM | .
C=CCNC(=O)c1ccc2cc[nH]c2n1 | . | . | 45µM | .
O=C(C1CCCCC1)N1Cc2[nH]cnc2C[C@H]1c1nc(-c2ccc3ccccc3c2)no1 | ? | . | 32µM | ?
COc1ccc(-c2cc3c(ccn3Cc3ccncc3)c(N3CCOCC3)n2)cn1 | . | . | ? | .
OCC1CN(c2ncccn2)CC12CCN(C1CCSCC1)CC2 (stereo not drawn) | . | . | 32µM | .
O=C(c1ccc2nnc(-c3ccc(Cl)cc3)n2c1)N1CCCC1 | . | . | / | ?
CN1Cc2ncnc(NCC3CC3)c2CN(c2ccc(Cl)cc2)C1=O | . | . | . | .
O=C(NC1CC1)c1nc(-c2cccc(C(F)(F)F)c2)c2ccccn12 | . | . | ? | .
O=C(c1ccsc1)N1CC[C@@H]2COCCN(Cc3ccccc3)[C@@H]2C1 | . | . | . | .
Cc1cccc(CNC(=O)c2cc(NC(=O)C(C)C)cc3nc(C)ccc23)c1 | . | . | 13µM | .
O=C(Nc1nccs1)c1ccc2c(c1)OCCN(CCC(F)(F)F)C2 | . | . | . | .
Cc1ccc(-c2nc(CN3CCN(CC(=O)Nc4cccc(C)c4C)CC3)co2)cc1 | / | / | . | /
COCc1ncc(CN2CCC(c3[nH]ncc3-c3ccccc3C)CC2)cn1 | . | . | . | .
CN(C)CCNC(=O)c1ccc(-c2nnc3ccc(NC(=O)C4CCC4)cn23)cc1 | . | . | ? | .
CN(Cc1ccco1)C(=O)c1ccc(-c2ccc(N3CCCCCC3)nc2)cc1 | . | . | 28µM | .
COc1cccc(CCC(=O)NCc2nnc3c(-c4nc(C)no4)cccn23)c1 | . | . | ? | .
COCCN1CCOc2nc(-c3cc(F)ccc3OC)ncc2C1=O | . | . | 31.6µM | .
O=C(Nc1ccccc1)N[C@H]1C[C@H]2C(=O)NC[C@@H](CCC(=O)N3CCN(c4ccccn4)CC3)N2C1 | . | . | 25µM | .
SMILES | SNCA viab count | IP6K1 inhibitor | KDM5B inhibitor | SNCA expr inhib
C#CCNC(=O)C[C@@H]1c2nc(NC(=O)c3ccc(C(C)(C)C)cc3)sc2C[C@@H]2[C@](C)(CO)[C@H](O)CC[C@]21C | . | . | 32µM | .
Cc1ccc(C)c(OCC(=O)c2ccc3c(c2)N(CCCC(=O)NC2CCCCC2)C(=O)CO3)c1 | 18µM | . | . | .
COCCNC(=O)c1cc(-c2ccc([S+](C)(=O)[O-])cc2)nc2c1cnn2C | . | . | / | .
N#Cc1ccccc1S(=O)(=O)NCC(=O)O | / | / | . | /
COc1ccc(-c2nc(SCC(=O)Nc3cccc(C(F)(F)F)c3)n[nH]2)cc1 | / | / | . | /
CC(C)(C)n1cc(-c2cc(C(=O)N3C[C@H]4CC[C@H]3C4)c3ccccc3n2)cn1 | . | . | 32µM | .
C[C@@H]1CN(C(=O)c2ccc3c(c2)CCC3)C[C@]1(C)O | . | . | . | .
COc1cccc(-c2cc(-c3ccccc3)nc3c(C)noc23)c1 | . | . | 32µM | .
COc1ccc(CN2Cc3[nH]cnc3C[C@H]2c2nc(-c3ccc4ccccc4c3)no2)cc1 | . | . | 16µM | .
